Test results: PubChem BioAssay AID651903 (Broad Institute, 2012)
Out of some 22,000 compounds screened, about 1,100 (5%) were called active. No stated cut-off is given here; in the data, active means activity score above about 55%; inconclusive means no clear call, values can overlap the other calls; inactive means below that. The list comes from a sample in which actives are over-represented; it also holds similar structures and randomly drawn compounds.

Assay: T. cruzi growth inside host cells – cell-based, plate reader, single point, set 2, primary screen (AID 651903);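 further: parasites and compound incubated about four days before reading; 0% = median of neutral control wells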
Conditions: intracellular Trypanosoma cruzi in host cells, at 5.01 µM, active compounds read high

Question: Which activity score (inhibition) does the source give for `C[C@@H]1CN([C@@H](C)CO)C(=O)c2cc(NC(=O)Nc3ccc4c(c3)OCO4)ccc2O[C@@H]1CN(C)Cc1ccc(Oc2ccccc2)cc1` here?
Answer: 17.5% (inactive)

Question: With `Cc1ccc(S(=O)(=O)N(C)C[C@H]2Oc3ccc(NS(=O)(=O)c4ccccc4)cc3CC(=O)N([C@@H](C)CO)C[C@H]2C)cc1` as the compound, how does the activity score (inhibition) read?
Answer: 57.7% (active)

Question: With `C[C@H]1CN([C@@H](C)CO)C(=O)Cc2cc(NS(=O)(=O)c3cccs3)ccc2O[C@@H]1CN(C)Cc1ccc(Oc2ccccc2)cc1` as the compound, how does the activity score (inhibition) read?
Answer: 42.4% (inactive)

Question: For `C[C@@H]1CN([C@H](C)CO)C(=O)Cc2cc(NC(=O)Nc3ccc(C(F)(F)F)cc3)ccc2O[C@@H]1CN(C)S(=O)(=O)c1ccccc1`, which activity score (inhibition) is on record?
Answer: 70% (active)

Question: For `C[C@H](CO)N1C[C@H](C)[C@@H](CN(C)C(=O)Nc2ccccc2)Oc2c(NC(=O)CCCCCC(=O)Nc3ccccc3N)cccc2C1=O`, which activity score (inhibition) is on record?
Answer: -11.7% (inactive)

Question: With `C[C@H]1CN([C@@H](C)CO)C(=O)c2cccc(NC(=O)CCCCCC(=O)Nc3ccccc3N)c2O[C@H]1CN(C)C(=O)Nc1ccccc1` as the compound, how does the activity score (inhibition) read?
Answer: -8.85% (inactive)

Question: For `COc1ccc(NC(=O)Nc2cccc3c2O[C@@H](CN(C)Cc2ccncc2)[C@H](C)CN([C@H](C)CO)C3=O)cc1`, which activity score (inhibition) is on record?
Answer: -7.67% (inactive)

Question: Which activity score (inhibition) does the source give for `C[C@H](CO)N1C[C@H](C)[C@H](CN(C)CC2CCCCC2)Oc2ccc(NC(=O)CCN3CCOCC3)cc2CC1=O` here?
Answer: -39.1% (inactive)

Question: Which activity score (inhibition) does the source give for `C[C@@H]1CN([C@H](C)CO)C(=O)c2cccc(NC(=O)CCCCCC(=O)Nc3ccccc3N)c2O[C@H]1CN(C)CC1CCCCC1` here?
Answer: 62.4% (active)

Question: For `Cc1ccc(S(=O)(=O)N(C)C[C@@H]2Oc3ccc(NC(=O)Cc4ccccc4)cc3CC(=O)N([C@H](C)CO)C[C@H]2C)cc1`, which activity score (inhibition) is on record?
Answer: 4.53% (inactive)

Question: Which activity score (inhibition) does the source give for `C[C@@H]1CN([C@H](C)CO)C(=O)c2cccc(NS(=O)(=O)c3ccc(F)cc3)c2O[C@@H]1CN(C)C(=O)Nc1ccc(C(F)(F)F)cc1` here?
Answer: 65.8% (active)

Question: With `C[C@H](CO)N1C[C@H](C)[C@@H](CN(C)S(=O)(=O)c2ccc(F)cc2)Oc2c(NC(=O)Nc3ccccc3)cccc2C1=O` as the compound, how does the activity score (inhibition) read?
Answer: 14.1% (inactive)

Question: For `C[C@@H]1CN([C@H](C)CO)C(=O)c2cccc(NC(=O)Nc3ccc(C(F)(F)F)cc3)c2O[C@H]1CN(C)S(=O)(=O)c1ccc(Cl)cc1`, which activity score (inhibition) is on record?
Answer: 36.7% (inactive)

Question: Which activity score (inhibition) does the source give for `O=C(O)CCCCCCC(=O)NN=C1CCCCCC1` here?
Answer: -26.3% (inactive)

Question: Which activity score (inhibition) does the source give for `COc1ccc(NC(=O)Nc2cccc3c2O[C@H](CN(C)Cc2ccncc2)[C@@H](C)CN([C@@H](C)CO)C3=O)cc1` here?
Answer: 2.96% (inactive)

Question: Which activity score (inhibition) does the source give for `Cc1ccc(S(=O)(=O)Nc2cccc3c2O[C@H](CN(C)C(=O)Nc2ccc(C(F)(F)F)cc2)[C@@H](C)CN([C@@H](C)CO)C3=O)cc1` here?
Answer: -14.4% (inactive)

Question: Which activity score (inhibition) does the source give for `Cc1ccc(S(=O)(=O)Nc2ccc3c(c2)C(=O)N([C@@H](C)CO)C[C@@H](C)[C@@H](CN(C)Cc2ccc(C(=O)Nc4ccccc4N)cc2)O3)cc1` here?
Answer: 23.3% (inactive)

Question: For `COc1ccc(CN(C)C[C@@H]2Oc3ccc(NC(=O)Nc4ccc(OC)cc4)cc3CC(=O)N([C@H](C)CO)C[C@H]2C)cc1`, which activity score (inhibition) is on record?
Answer: 12% (inactive)

Question: Which activity score (inhibition) does the source give for `C[C@H](CO)N1C[C@H](C)[C@H](CN(C)C(=O)Nc2ccc(C(F)(F)F)cc2)Oc2ccc(NC(=O)C3CC3)cc2C1=O` here?
Answer: -9.99% (inactive)

Question: For `C[C@@H]1CN([C@H](C)CO)C(=O)Cc2cc(NC(=O)Nc3ccccc3)ccc2O[C@@H]1CN(C)Cc1ccc(C(F)(F)F)cc1`, which activity score (inhibition) is on record?
Answer: 14.2% (inactive)

Question: With `C[C@H](CO)N1C[C@H](C)[C@H](CN(C)S(C)(=O)=O)Oc2c(NC(=O)c3ccc(-c4nccs4)cc3)cccc2C1=O` as the compound, how does the activity score (inhibition) read?
Answer: 9.35% (inactive)

Question: Which activity score (inhibition) does the source give for `COc1ccc(S(=O)(=O)N(C)C[C@H]2OCCCC[C@@H](C)Oc3ccc(NC(=O)c4ccncc4)cc3C(=O)N([C@H](C)CO)C[C@@H]2C)cc1` here?
Answer: -7.48% (inactive)

Question: With `COc1ccc(NC(=O)N(C)C[C@@H]2Oc3ccc(NC(=O)CCC(F)(F)F)cc3C(=O)N([C@@H](C)CO)C[C@H]2C)cc1` as the compound, how does the activity score (inhibition) read?
Answer: -13.2% (inactive)

Question: With `C[C@H]1CN([C@@H](C)CO)C(=O)c2cccc(NS(=O)(=O)c3ccccc3)c2O[C@@H]1CN(C)S(=O)(=O)c1cn(C)cn1` as the compound, how does the activity score (inhibition) read?
Answer: -19.1% (inactive)

Question: With `COc1ccc(S(=O)(=O)N(C)C[C@H]2OCc3cnnn3CCCC(=O)N([C@H](C)CO)C[C@H]2C)cc1` as the compound, how does the activity score (inhibition) read?
Answer: 0.901% (inactive)

Question: With `COc1ccc(NC(=O)Nc2ccc3c(c2)CC(=O)N([C@@H](C)CO)C[C@@H](C)[C@@H](CN(C)Cc2ccc(C(F)(F)F)cc2)O3)cc1` as the compound, how does the activity score (inhibition) read?
Answer: 76% (active)

Question: With `COc1ccc(S(=O)(=O)Nc2cccc3c2O[C@H](CN(C)S(=O)(=O)c2ccc(OC)cc2)[C@@H](C)CN([C@H](C)CO)C3=O)cc1` as the compound, how does the activity score (inhibition) read?
Answer: 8.53% (inactive)

Question: Which activity score (inhibition) does the source give for `COc1ccc(CN(C)C[C@@H]2Oc3ccc(NC(=O)c4ccncc4)cc3CC(=O)N([C@H](C)CO)C[C@H]2C)cc1` here?
Answer: -3.55% (inactive)

Question: Which activity score (inhibition) does the source give for `CC(C)NC(=O)Nc1ccc2c(c1)C(=O)N([C@H](C)CO)C[C@H](C)[C@H](CN(C)Cc1ccc(C(=O)O)cc1)OCCCC[C@@H](C)O2` here?
Answer: -25.6% (inactive)

Question: With `C[C@H]1CN([C@@H](C)CO)C(=O)c2cccc(NC(=O)c3cnccn3)c2O[C@@H]1CN(C)Cc1ccc(Oc2ccccc2)cc1` as the compound, how does the activity score (inhibition) read?
Answer: 38.8% (inactive)

Question: With `C[C@@H]1CN([C@H](C)CO)C(=O)c2cc(NC(=O)Nc3ccc4c(c3)OCO4)ccc2O[C@@H]1CN(C)Cc1ccc(C(F)(F)F)cc1` as the compound, how does the activity score (inhibition) read?
Answer: 2.66% (inactive)

Question: Which activity score (inhibition) does the source give for `CNC[C@H]1Oc2ccc(NS(=O)(=O)c3ccc(F)cc3)cc2C(=O)N([C@@H](C)CO)C[C@@H]1C` here?
Answer: -7.11% (inactive)

Question: With `C[C@@H]1CN([C@H](C)CO)C(=O)Cc2cc(NC(=O)c3ccncc3)ccc2O[C@@H]1CN(C)Cc1ccncc1` as the compound, how does the activity score (inhibition) read?
Answer: -11.9% (inactive)

Question: For `CC(C)NC(=O)Nc1ccc2c(c1)CC(=O)N([C@H](C)CO)C[C@@H](C)[C@@H](CN(C)Cc1ccc(C(=O)Nc3ccccc3N)cc1)O2`, which activity score (inhibition) is on record?
Answer: 52.3% (inactive)

Question: With `C[C@H](CO)N1C[C@H](C)[C@H](CN(C)C(=O)Nc2ccc3c(c2)OCO3)Oc2ccc(NS(=O)(=O)c3ccc(Cl)cc3)cc2CC1=O` as the compound, how does the activity score (inhibition) read?
Answer: -5.11% (inactive)

Question: With `C[C@@H]1CCCCO[C@@H](CN(C)S(=O)(=O)c2cccs2)[C@@H](C)CN([C@H](C)CO)C(=O)c2cc(NC(=O)Nc3ccc(F)cc3)ccc2O1` as the compound, how does the activity score (inhibition) read?
Answer: 21.5% (inactive)

Question: Which activity score (inhibition) does the source give for `Cc1cccc(CN(C)C[C@@H]2OCc3cn(nn3)CCCC(=O)N([C@@H](C)CO)C[C@H]2C)c1` here?
Answer: -37.4% (inactive)
